# In the supplement of paper PMC4709259:
# Structures can show the parent of a compound that is named as a salt. ± gives the standard deviation.
# Assays:
# [1] = system: Jurkat; assay: mean cell size (FSC-A) relative to DMSO control (fraction of control); higher = larger cells; conditions: 48 h
# Outline: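 Jurkat cells at 600 cells/µl were incubated for 1 h and then treated for 48h with the Enzo Screen-Well FDA Approved Drug Library v2.0 at 25µM, with DMSO at 0.9% (v/v) final. Compounds that reduced counts below 20% of controls were retested in 10-fold dilutions down to 25nM. Cell count and mean cell size, taken as forward scatter area, were measured by flow cytometry relative to solvent-only controls. Each plate carried 6-12 controls, and values are means of 3 biological replicates.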
# [2] = system: Jurkat; assay: cell count relative to DMSO control (fraction of control); higher = more cells (less growth inhibition); conditions: 48 h
SMILES,mean cell size [1],cell count [2]
COc1cccc(C2(O)CCCCC2CN(C)C)c1 (stereo not drawn) [Tramadol·HCl] (concentration: 25 µM),0.938 ± 0.042,0.58 ± 0.18
CN1[C@@H]2C[C@@H](OC(=O)[C@H](CO)c3ccccc3)C[C@H]1[C@@H]1O[C@@H]12 [Scopolamine·HBr] (concentration: 25 µM),1 ± 0.061,0.608 ± 0.1
CC(O)(CS(=O)(=O)c1ccc(F)cc1)C(=O)Nc1ccc(C#N)c(C(F)(F)F)c1 (stereo not drawn) [Bicalutamide] (concentration: 25 µM),0.973 ± 0.027,0.836 ± 0.064
NCC1(CC(=O)O)CCCCC1 [Gabapentin] (concentration: 25 µM),0.943 ± 0.02,0.935 ± 0.036
Cc1c(N)nc(C(CC(N)=O)NCC(N)C(N)=O)nc1C(=O)NC(C(=O)NC(C)C(O)C(C)C(=O)NC(C(=O)NCCc1nc(-c2nc(C(=O)NCCC[S+](C)C)cs2)cs1)C(C)O)C(O[C@@H]1O[C@@H](CO)[C@@H](O)[C@H](O)[C@@H]1O[C@H]1O[C@H](CO)[C@@H](O)[C@H](OC(N)=O)[C@@H]1O)c1cnc[nH]1 (stereo partly drawn) [Bleomycin Sulfate] (concentration: 2.5 µM),1.33 ± 0.048,0.297 ± 0.043
O=C1Nc2ccc(Cl)cc2C(c2ccccc2Cl)=NC1O (stereo not drawn) [Lorazepam] (concentration: 25 µM),0.927 ± 0.03,0.912 ± 0.056
C#CCN(C)[C@H](C)Cc1ccccc1 [Selegiline·HCl] (concentration: 25 µM),0.9392 ± 0.0074,0.711 ± 0.098
Cl[C@H]1[C@H](Cl)[C@@H](Cl)[C@@H](Cl)[C@H](Cl)[C@H]1Cl [Lindane] (concentration: 25 µM),0.981 ± 0.037,0.667 ± 0.091
CN(C)C(=O)Oc1ccc[n+](C)c1 [Pyridostigmine Bromide] (concentration: 25 µM),0.986 ± 0.027,0.651 ± 0.11
NCCCNCCSP(=O)(O)O [Amifostine] (concentration: 25 µM),0.95 ± 0.036,0.8 ± 0.12
COc1cc([C@@H]2c3cc4c(cc3[C@H](O)[C@H]3COC(=O)[C@H]23)OCO4)cc(OC)c1OC [Podofilox] (concentration: 25 nM),0.863 ± 0.026,0.0355 ± 0.018
O=C1Nc2ccc(Cl)cc2C(c2ccccc2)=NC1O (stereo not drawn) [Oxazepam] (concentration: 25 µM),0.938 ± 0.029,0.645 ± 0.05
CC[C@@H](CO)NC(=O)[C@@H]1C=C2c3cccc4[nH]cc(c34)C[C@H]2N(C)C1 [Methylergonovine Maleate] (concentration: 25 µM),1.01 ± 0.016,0.865 ± 0.15
CN1C(=O)CC(=O)N(c2ccccc2)c2cc(Cl)ccc21 [Clobazam] (concentration: 25 µM),0.984 ± 0.032,0.64 ± 0.12
CN1C(=O)C(O)N=C(c2ccccc2)c2cc(Cl)ccc21 (stereo not drawn) [Temazepam] (concentration: 25 µM),0.805 ± 0.037,0.916 ± 0.032
CCN(C)C(=O)Oc1cccc([C@H](C)N(C)C)c1 [Rivastigmine Tartrate] (concentration: 25 µM),1.01 ± 0.022,0.843 ± 0.13
CN1CCN(C(=O)O[C@H]2c3nccnc3C(=O)N2c2ccc(Cl)cn2)CC1 [Eszopiclone] (concentration: 25 µM),1.01 ± 0.025,0.796 ± 0.072
CN(C)[C@@H]1C(=O)C(C(N)=O)=C(O)[C@@]2(O)C(=O)C3=C(O)c4c(O)cccc4[C@@](C)(O)[C@H]3[C@H](O)[C@@H]12 [Oxytetracycline·HCl] (concentration: 25 µM),0.894 ± 0.014,0.884 ± 0.1
CC1(C)C(C=C(Cl)Cl)C1C(=O)OCc1cccc(Oc2ccccc2)c1 (stereo not drawn) [Permethrin] (concentration: 25 µM),1.03 ± 0.068,1.05 ± 0.08
N[C@@H](Cc1ccc(N(CCCl)CCCl)cc1)C(=O)O [Melphalan] (concentration: 250 nM),1.02 ± 0.022,0.46 ± 0.08
CC[C@@H](C(N)=O)N1CCCC1=O [Levetiracetam] (concentration: 25 µM),0.968 ± 0.018,0.603 ± 0.1
Oc1ccc2c3c1O[C@H]1[C@@H](O)CC[C@@]4(O)[C@@H](C2)N(CC2CCC2)CC[C@]314 [Nalbuphine·HCl Dihydrate] (concentration: 25 µM),0.955 ± 0.048,0.995 ± 0.17
CCCC(C)(COC(N)=O)COC(N)=O [Meprobamate (Schedule Iv)] (concentration: 25 µM),1.08 ± 0.036,0.941 ± 0.069
Cn1c(CCCC(=O)O)nc2cc(N(CCCl)CCCl)ccc21 [Bendamustine·HCl] (concentration: 25 µM),1.26 ± 0.022,0.2666 ± 0.00052
